Consider 11 sequences from PMC11006913.

What all share (experiment): PBM; 200 nM protein, PBS
Common to all, as to settings: dsDNA, one strand shown

The target of assay [1] is HOXC9 (Homo sapiens, UniProt P31274 178-260, K195R).
In assay [2] the target is PRRX1 (Homo sapiens, UniProt P54821 80-166, F113S).
The target in assay [3] is HOXC9 (Homo sapiens, UniProt P31274 178-260).
The target of assay [4] is MSX2 (Homo sapiens, UniProt P35548 130-214, R199I).
Assay [5] addresses HOXC9 (Homo sapiens, UniProt P31274 178-260, R193K).
The target of assay [6] is MSX2 (Homo sapiens, UniProt P35548 130-214).
MSX2 (Homo sapiens, UniProt P35548 130-214), sequence (P35548 130-214): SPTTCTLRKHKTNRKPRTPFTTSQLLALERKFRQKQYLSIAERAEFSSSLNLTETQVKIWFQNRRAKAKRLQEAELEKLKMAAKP
In assay [7] the target is HOXC9 (Homo sapiens, UniProt P31274 178-260, R222W).
HOXC9 (Homo sapiens, UniProt P31274 178-260, R222W), sequence (P31274 178-260 R222W): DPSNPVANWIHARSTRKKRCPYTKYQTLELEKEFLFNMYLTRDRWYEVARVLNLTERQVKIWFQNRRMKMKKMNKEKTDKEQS
The target of assay [8] is MSX2 (Homo sapiens, UniProt P35548 130-214, F161Y).
MSX2 (Homo sapiens, UniProt P35548 130-214, F161Y), sequence (P35548 130-214 F161Y): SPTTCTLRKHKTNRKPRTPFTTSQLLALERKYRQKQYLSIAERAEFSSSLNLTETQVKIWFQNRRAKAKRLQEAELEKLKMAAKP
The target of assay [9] is PRRX1 (Homo sapiens, UniProt P54821 80-166).
PRRX1 (Homo sapiens, UniProt P54821 80-166), sequence (P54821 80-166): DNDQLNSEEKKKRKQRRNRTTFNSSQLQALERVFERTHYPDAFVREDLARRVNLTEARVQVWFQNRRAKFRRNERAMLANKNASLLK
Assay [10] has as its target HOXA4 (Homo sapiens, UniProt Q00056 201-287, W262R).
For assay [11], the target named is HOXA4 (Homo sapiens, UniProt Q00056 201-287).
HOXA4 (Homo sapiens, UniProt Q00056 201-287), sequence (Q00056 201-287): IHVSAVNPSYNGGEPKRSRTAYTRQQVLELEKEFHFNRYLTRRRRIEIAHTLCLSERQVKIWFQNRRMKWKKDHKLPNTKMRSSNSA
Assay [12] deals with HOXC10 (Homo sapiens, UniProt Q9NYD6 254-340).
HOXC10 (Homo sapiens, UniProt Q9NYD6 254-340), sequence (Q9NYD6 254-340): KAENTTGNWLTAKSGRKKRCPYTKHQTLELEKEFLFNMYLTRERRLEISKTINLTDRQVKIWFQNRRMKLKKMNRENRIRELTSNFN
For assay [13], the target named is HOXC10 (Homo sapiens, UniProt Q9NYD6 254-340, K271E).
HOXC10 (Homo sapiens, UniProt Q9NYD6 254-340, K271E), sequence (Q9NYD6 254-340 K271E): as the sequence (Q9NYD6 254-340) above, with K18E counted along it
In assay [14] the target is HOXA4 (Homo sapiens, UniProt Q00056 201-287, W262F).
HOXA4 (Homo sapiens, UniProt Q00056 201-287, W262F), sequence (Q00056 201-287 W262F): as the sequence (Q00056 201-287) above, with W62F counted along it
Assay [15] addresses ALX4 (Homo sapiens, UniProt Q9H161 200-286).
For assay [16], the target named is ALX4 (Homo sapiens, UniProt Q9H161 200-286, Q225E).
ALX4 (Homo sapiens, UniProt Q9H161 200-286, Q225E), sequence (Q9H161 200-286 Q225E): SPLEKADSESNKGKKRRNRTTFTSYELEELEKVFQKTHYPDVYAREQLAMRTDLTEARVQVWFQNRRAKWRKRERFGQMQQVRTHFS
The target of assay [17] is VAX1 (Homo sapiens, UniProt Q5SQQ9 86-172).
VAX1 (Homo sapiens, UniProt Q5SQQ9 86-172), sequence (Q5SQQ9 86-172): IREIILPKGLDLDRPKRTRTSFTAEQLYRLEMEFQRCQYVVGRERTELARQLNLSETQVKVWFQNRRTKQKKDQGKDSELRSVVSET
The target in assay [18] is VAX1 (Homo sapiens, UniProt Q5SQQ9 86-172, T142I).
VAX1 (Homo sapiens, UniProt Q5SQQ9 86-172, T142I), sequence (Q5SQQ9 86-172 T142I): as the sequence (Q5SQQ9 86-172) above, with T57I counted along it
Assay [19] addresses VAX1 (Homo sapiens, UniProt Q5SQQ9 86-172, K157R).
The target in assay [20] is ALX3 (Homo sapiens, UniProt O95076 139-225, L168Q).
ALX3 (Homo sapiens, UniProt O95076 139-225, L168Q), sequence (O95076 139-225 L168Q): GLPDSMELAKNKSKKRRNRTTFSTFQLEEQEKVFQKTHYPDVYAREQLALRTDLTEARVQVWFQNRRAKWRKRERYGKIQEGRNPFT
The target of assay [21] is ALX3 (Homo sapiens, UniProt O95076 139-225, L168V).
ALX3 (Homo sapiens, UniProt O95076 139-225, L168V), sequence (O95076 139-225 L168V): as the sequence (O95076 139-225 L168Q) above, with Q30V counted along it

HOXC9 (Homo sapiens, UniProt P31274 178-260), sequence (P31274 178-260): as the sequence (P31274 178-260 R222W) above, with W45R counted along it
HOXA4 (Homo sapiens, UniProt Q00056 201-287, W262R), sequence (Q00056 201-287 W262R): as the sequence (Q00056 201-287) above, with W62R counted along it
PRRX1 (Homo sapiens, UniProt P54821 80-166, F113S), sequence (P54821 80-166 F113S): as the sequence (P54821 80-166) above, with F34S counted along it
HOXC9 (Homo sapiens, UniProt P31274 178-260, R193K), sequence (P31274 178-260 R193K): as the sequence (P31274 178-260 R222W) above, with R16K, W45R counted along it
HOXC9 (Homo sapiens, UniProt P31274 178-260, K195R), sequence (P31274 178-260 K195R): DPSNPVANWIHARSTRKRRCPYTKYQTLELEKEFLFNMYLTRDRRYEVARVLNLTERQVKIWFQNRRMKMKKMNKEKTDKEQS
MSX2 (Homo sapiens, UniProt P35548 130-214, R199I), sequence (P35548 130-214 R199I): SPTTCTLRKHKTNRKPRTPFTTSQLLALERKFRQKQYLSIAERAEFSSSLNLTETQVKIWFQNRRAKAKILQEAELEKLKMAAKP
ALX4 (Homo sapiens, UniProt Q9H161 200-286), sequence (Q9H161 200-286): as the sequence (Q9H161 200-286 Q225E) above, with E26Q counted along it
VAX1 (Homo sapiens, UniProt Q5SQQ9 86-172, K157R), sequence (Q5SQQ9 86-172 K157R): as the sequence (Q5SQQ9 86-172) above, with K72R counted along it

Turning to GGCGCGCC, the binding signal in assay [1] was 9.93 upbm affinity estimate (log intensity, higher = more binding, comparable within an allelic series); in [2], 9.33 upbm affinity estimate (log intensity, higher = more binding, comparable within an allelic series); in assay [3], 10.1 upbm affinity estimate (log intensity, higher = more binding, comparable within an allelic series); in [4] it was 9.71 upbm affinity estimate (log intensity, higher = more binding, comparable within an allelic series); in assay [5] it was 9.89 upbm affinity estimate (log intensity, higher = more binding, comparable within an allelic series); in assay [6] it was 10.1 upbm affinity estimate (log intensity, higher = more binding, comparable within an allelic series). Also, the binding signal is 9.82 upbm affinity estimate (log intensity, higher = more binding, comparable within an allelic series) in [7]; 10 upbm affinity estimate (log intensity, higher = more binding, comparable within an allelic series) in assay [8]; 9.73 upbm affinity estimate (log intensity, higher = more binding, comparable within an allelic series) in [9].
In the case of ATATTGAC, the binding signal in [1] is 11.1 upbm affinity estimate (log intensity, higher = more binding, comparable within an allelic series); in assay [2], 10.1 upbm affinity estimate (log intensity, higher = more binding, comparable within an allelic series); in assay [3] it was 11.1 upbm affinity estimate (log intensity, higher = more binding, comparable within an allelic series); in assay [5], 11.1 upbm affinity estimate (log intensity, higher = more binding, comparable within an allelic series); in assay [9], 11.4 upbm affinity estimate (log intensity, higher = more binding, comparable within an allelic series).
For the sequence GTAAATAC, the binding signal in assay [10] was 10.3 upbm affinity estimate (log intensity, higher = more binding, comparable within an allelic series); in [11], 11.3 upbm affinity estimate (log intensity, higher = more binding, comparable within an allelic series).
Turning to CTCGCGAG, the binding signal in assay [1] is 9.76 upbm affinity estimate (log intensity, higher = more binding, comparable within an allelic series); in assay [12] it was 10 upbm affinity estimate (log intensity, higher = more binding, comparable within an allelic series); in [3], 9.82 upbm affinity estimate (log intensity, higher = more binding, comparable within an allelic series); in assay [5], 9.78 upbm affinity estimate (log intensity, higher = more binding, comparable within an allelic series); in assay [13] it was 10.1 upbm affinity estimate (log intensity, higher = more binding, comparable within an allelic series); in [7], 9.89 upbm affinity estimate (log intensity, higher = more binding, comparable within an allelic series).
In the case of CCCCTCAC, the binding signal in [1] is 9.6 upbm affinity estimate (log intensity, higher = more binding, comparable within an allelic series); in assay [2], 9.49 upbm affinity estimate (log intensity, higher = more binding, comparable within an allelic series); in assay [3] it was 9.72 upbm affinity estimate (log intensity, higher = more binding, comparable within an allelic series); in [5], 9.5 upbm affinity estimate (log intensity, higher = more binding, comparable within an allelic series); in [7], 9.75 upbm affinity estimate (log intensity, higher = more binding, comparable within an allelic series); in assay [9], 9.53 upbm affinity estimate (log intensity, higher = more binding, comparable within an allelic series).
Consider CACGATCA, for which the binding signal was 10.2 upbm affinity estimate (log intensity, higher = more binding, comparable within an allelic series) in [10]; 11 upbm affinity estimate (log intensity, higher = more binding, comparable within an allelic series) in assay [11]; 10.3 upbm affinity estimate (log intensity, higher = more binding, comparable within an allelic series) in assay [14].
On to GTCTATAA, for which the binding signal in assay [10] is 10.4 upbm affinity estimate (log intensity, higher = more binding, comparable within an allelic series); in [11] it was 11.4 upbm affinity estimate (log intensity, higher = more binding, comparable within an allelic series).
As to GACCTCGC, the binding signal is 9.59 upbm affinity estimate (log intensity, higher = more binding, comparable within an allelic series) in assay [1]; 10 upbm affinity estimate (log intensity, higher = more binding, comparable within an allelic series) in [12]; 9.54 upbm affinity estimate (log intensity, higher = more binding, comparable within an allelic series) in assay [3]; 9.57 upbm affinity estimate (log intensity, higher = more binding, comparable within an allelic series) in [5]; 9.99 upbm affinity estimate (log intensity, higher = more binding, comparable within an allelic series) in assay [13]; 9.76 upbm affinity estimate (log intensity, higher = more binding, comparable within an allelic series) in assay [7].
With CCGGCTAG, the binding signal is 9.47 upbm affinity estimate (log intensity, higher = more binding, comparable within an allelic series) in [1]; 8.04 upbm affinity estimate (log intensity, higher = more binding, comparable within an allelic series) in assay [15]; 8.02 upbm affinity estimate (log intensity, higher = more binding, comparable within an allelic series) in [16]; 9.55 upbm affinity estimate (log intensity, higher = more binding, comparable within an allelic series) in [3]; 9.38 upbm affinity estimate (log intensity, higher = more binding, comparable within an allelic series) in assay [4]; 9.53 upbm affinity estimate (log intensity, higher = more binding, comparable within an allelic series) in assay [5]. The binding signal was 9.32 upbm affinity estimate (log intensity, higher = more binding, comparable within an allelic series) in [6]; 6.74 upbm affinity estimate (log intensity, higher = more binding, comparable within an allelic series) in [17]; 9.7 upbm affinity estimate (log intensity, higher = more binding, comparable within an allelic series) in [7]; 9.36 upbm affinity estimate (log intensity, higher = more binding, comparable within an allelic series) in [8]; 6.97 upbm affinity estimate (log intensity, higher = more binding, comparable within an allelic series) in assay [18]; 6.86 upbm affinity estimate (log intensity, higher = more binding, comparable within an allelic series) in [19].
For the sequence AATTAAAA, the binding signal in assay [1] was 12.5 upbm affinity estimate (log intensity, higher = more binding, comparable within an allelic series); in assay [2] it was 11.2 upbm affinity estimate (log intensity, higher = more binding, comparable within an allelic series); in assay [16] it was 12.8 upbm affinity estimate (log intensity, higher = more binding, comparable within an allelic series); in [13], 11.8 upbm affinity estimate (log intensity, higher = more binding, comparable within an allelic series); in assay [20] it was 10.3 upbm affinity estimate (log intensity, higher = more binding, comparable within an allelic series); in assay [21], 9.86 upbm affinity estimate (log intensity, higher = more binding, comparable within an allelic series).
Consider CATTTGGG, for which the binding signal in assay [10] was 10.1 upbm affinity estimate (log intensity, higher = more binding, comparable within an allelic series); in assay [11], 11.3 upbm affinity estimate (log intensity, higher = more binding, comparable within an allelic series); in assay [14], 10.3 upbm affinity estimate (log intensity, higher = more binding, comparable within an allelic series).
